Tests used:
Details in all cases: concentration: 1 μM,replicates: in singlicate; n = 1
HASPIN = tested on: T1, HASPIN
T1 construct: gene GSG2

HCK = tested on: HCK
HIPK1 = tested on: HIPK1
HIPK2 = tested on: HIPK2
HIPK3 = tested on: HIPK3
HIPK4 = tested on: HIPK4
HPK1 = tested on: HPK1
HUNK = tested on: HUNK
ICK = tested on: ICK
IGF1R = tested on: IGF1R
IKK-alpha = tested on: T2, IKK-alpha
T2 construct: gene CHUK

IKK-beta = tested on: T3, IKK-beta
T3 construct: gene IKBKB

IKK-epsilon = tested on: T4, IKK-epsilon
T4 construct: gene IKBKE

INSRR = tested on: INSRR
INSR = tested on: INSR
IRAK1 = tested on: IRAK1
IRAK3 = tested on: IRAK3
IRAK4 = tested on: IRAK4
ITK = tested on: ITK
[1] = tested on: JAK1(JH1domain-catalytic)
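Further: KINOMEscan kinase panel screen.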

CC(C(=O)NC1CCN(c2ccnc(Nc3ccc(F)cc3)n2)C1)c1ccc(Cl)cc1 (stereo not shown) [GSK1379713]
%Inh (HASPIN): 30%
%Inh (HCK): 0%
%Inh (HIPK1): 0%
%Inh (HIPK2): 6%
%Inh (HIPK3): 0%
%Inh (HIPK4): 0%
%Inh (HPK1): 49%
%Inh (HUNK): 0%
%Inh (ICK): 0%
%Inh (IGF1R): 0%
%Inh (IKK-alpha): 0%
%Inh (IKK-beta): 0%
%Inh (IKK-epsilon): 0%
%Inh (INSRR): 10%
%Inh (INSR): 0%
%Inh (IRAK1): 0%
%Inh (IRAK3): 0%
%Inh (IRAK4): 0%
%Inh (ITK): 10%
%Inh [1]: 5%

COc1cccc(C2=C(Nc3cccc(Cl)c3)C(=O)NC2=O)c1 [SB-341556]
%Inh (HASPIN): 0%
%Inh (HCK): 0%
%Inh (HIPK1): 19%
%Inh (HIPK2): 0%
%Inh (HIPK3): 33%
%Inh (HIPK4): 0%
%Inh (HPK1): 47%
%Inh (HUNK): 0%
%Inh (ICK): 33%
%Inh (IGF1R): 7%
%Inh (IKK-alpha): 39%
%Inh (IKK-beta): 47%
%Inh (IKK-epsilon): 0%
%Inh (INSRR): 0%
%Inh (INSR): 13%
%Inh (IRAK1): 46%
%Inh (IRAK3): 0%
%Inh (IRAK4): 52%
%Inh (ITK): 13%
%Inh [1]: 7%

O=C(Nc1ccc(Oc2ccc3nc(NC(=O)C4CC4)cn3n2)c(F)c1)c1cccn(-c2ccccc2)c1=O
%Inh (HASPIN): 0%
%Inh (HCK): 71%
%Inh (HIPK1): 40%
%Inh (HIPK2): 0%
%Inh (HIPK3): 0%
%Inh (HIPK4): 20%
%Inh (HPK1): 11%
%Inh (HUNK): 6%
%Inh (ICK): 0%
%Inh (IGF1R): 0%
%Inh (IKK-alpha): 0%
%Inh (IKK-beta): 0%
%Inh (IKK-epsilon): 0%
%Inh (INSRR): 0%
%Inh (INSR): 0%
%Inh (IRAK1): 0%
%Inh (IRAK3): 0%
%Inh (IRAK4): 0%
%Inh (ITK): 1%
%Inh [1]: 8%

CC(=O)c1c(-c2ccncc2)[nH]c(-c2ccncc2)c1C [GW493036]
%Inh (HASPIN): 85%
%Inh (HCK): 0%
%Inh (HIPK1): 53%
%Inh (HIPK2): 0%
%Inh (HIPK3): 65%
%Inh (HIPK4): 86%
%Inh (HPK1): 11%
%Inh (HUNK): 26%
%Inh (ICK): 18%
%Inh (IGF1R): 0%
%Inh (IKK-alpha): 35%
%Inh (IKK-beta): 30%
%Inh (IKK-epsilon): 2%
%Inh (INSRR): 0%
%Inh (INSR): 0%
%Inh (IRAK1): 85%
%Inh (IRAK3): 0%
%Inh (IRAK4): 32%
%Inh (ITK): 13%
%Inh [1]: 12%

CC(=O)Nc1ccc(-c2cc3ncnc(SCC(=O)O)c3s2)cc1
%Inh (HASPIN): 13%
%Inh (HCK): 15%
%Inh (HIPK1): 96.7%
%Inh (HIPK2): 97.5%
%Inh (HIPK3): 95.1%
%Inh (HIPK4): 95.6%
%Inh (HPK1): 11%
%Inh (HUNK): 0%
%Inh (ICK): 60%
%Inh (IGF1R): 0%
%Inh (IKK-alpha): 0%
%Inh (IKK-beta): 0%
%Inh (IKK-epsilon): 0%
%Inh (INSRR): 10%
%Inh (INSR): 0%
%Inh (IRAK1): 78%
%Inh (IRAK3): 52%
%Inh (IRAK4): 0%
%Inh (ITK): 2%
%Inh [1]: 0%

C[C@@H]1CNc2c(sc3ccc4nc(-c5ccncc5)ccc4c23)C(=O)N1
%Inh (HASPIN): 70%
%Inh (HCK): 21%
%Inh (HIPK1): 37%
%Inh (HIPK2): 3%
%Inh (HIPK3): 4%
%Inh (HIPK4): 0%
%Inh (HPK1): 0%
%Inh (HUNK): 7%
%Inh (ICK): 0%
%Inh (IGF1R): 0%
%Inh (IKK-alpha): 14%
%Inh (IKK-beta): 0%
%Inh (IKK-epsilon): 0%
%Inh (INSRR): 0%
%Inh (INSR): 0%
%Inh (IRAK1): 78%
%Inh (IRAK3): 42%
%Inh (IRAK4): 0%
%Inh (ITK): 0%
%Inh [1]: 0%

Cc1ccn2nc(-c3ccc(F)cc3)c(-c3ccncc3)c2c1.Cl [GW457859]
%Inh (HASPIN): 32%
%Inh (HCK): 10%
%Inh (HIPK1): 0%
%Inh (HIPK2): 0%
%Inh (HIPK3): 0%
%Inh (HIPK4): 0%
%Inh (HPK1): 12%
%Inh (HUNK): 52%
%Inh (ICK): 0%
%Inh (IGF1R): 0%
%Inh (IKK-alpha): 0%
%Inh (IKK-beta): 0%
%Inh (IKK-epsilon): 16%
%Inh (INSRR): 0%
%Inh (INSR): 0%
%Inh (IRAK1): 13%
%Inh (IRAK3): 0%
%Inh (IRAK4): 0%
%Inh (ITK): 0%
%Inh [1]: 16%

Cc1ccc2c(-c3ccnc(Nc4ccc(C(F)(F)F)cc4)n3)cnn2n1 [GW819776]
%Inh (HASPIN): 12%
%Inh (HCK): 30%
%Inh (HIPK1): 89%
%Inh (HIPK2): 80%
%Inh (HIPK3): 79%
%Inh (HIPK4): 43%
%Inh (HPK1): 0%
%Inh (HUNK): 0%
%Inh (ICK): 66%
%Inh (IGF1R): 7%
%Inh (IKK-alpha): 38%
%Inh (IKK-beta): 10%
%Inh (IKK-epsilon): 0%
%Inh (INSRR): 1%
%Inh (INSR): 14%
%Inh (IRAK1): 73%
%Inh (IRAK3): 4%
%Inh (IRAK4): 0%
%Inh (ITK): 10%
%Inh [1]: 4%

COC(=O)Nc1nc2cc(Oc3ccc(NC(=O)Nc4cc(C(F)(F)F)ccc4Cl)cc3)ccc2[nH]1.Cl [GW697465]
%Inh (HASPIN): 13%
%Inh (HCK): 0%
%Inh (HIPK1): 0%
%Inh (HIPK2): 0%
%Inh (HIPK3): 3%
%Inh (HIPK4): 86%
%Inh (HPK1): 63%
%Inh (HUNK): 17%
%Inh (ICK): 0%
%Inh (IGF1R): 0%
%Inh (IKK-alpha): 35%
%Inh (IKK-beta): 16%
%Inh (IKK-epsilon): 0%
%Inh (INSRR): 0%
%Inh (INSR): 0%
%Inh (IRAK1): 23%
%Inh (IRAK3): 0%
%Inh (IRAK4): 8%
%Inh (ITK): 12%
%Inh [1]: 21%

OCCn1cc(-c2cnc3nnn(Cc4ccc5ncccc5c4)c3n2)cn1
%Inh (HASPIN): 0%
%Inh (HCK): 25%
%Inh (HIPK1): 6%
%Inh (HIPK2): 0%
%Inh (HIPK3): 0%
%Inh (HIPK4): 3%
%Inh (HPK1): 0%
%Inh (HUNK): 0%
%Inh (ICK): 0%
%Inh (IGF1R): 0%
%Inh (IKK-alpha): 3%
%Inh (IKK-beta): 0%
%Inh (IKK-epsilon): 0%
%Inh (INSRR): 0%
%Inh (INSR): 0%
%Inh (IRAK1): 0%
%Inh (IRAK3): 0%
%Inh (IRAK4): 0%
%Inh (ITK): 0%
%Inh [1]: 0%

Cn1ccc2ncnc(Oc3ccc(NC(=O)Nc4ccnc(C(F)(F)F)c4)c(Cl)c3)c21
%Inh (HASPIN): 9%
%Inh (HCK): 0%
%Inh (HIPK1): 35%
%Inh (HIPK2): 0%
%Inh (HIPK3): 0%
%Inh (HIPK4): 0%
%Inh (HPK1): 0%
%Inh (HUNK): 8%
%Inh (ICK): 0%
%Inh (IGF1R): 2%
%Inh (IKK-alpha): 46%
%Inh (IKK-beta): 13%
%Inh (IKK-epsilon): 0%
%Inh (INSRR): 3%
%Inh (INSR): 5%
%Inh (IRAK1): 14%
%Inh (IRAK3): 0%
%Inh (IRAK4): 12%
%Inh (ITK): 0%
%Inh [1]: 1%

CCCC(=O)Nc1n[nH]c2ncccc12 [SB-601436]
%Inh (HASPIN): 29%
%Inh (HCK): 0%
%Inh (HIPK1): 20%
%Inh (HIPK2): 0%
%Inh (HIPK3): 0%
%Inh (HIPK4): 0%
%Inh (HPK1): 6%
%Inh (HUNK): 28%
%Inh (ICK): 7%
%Inh (IGF1R): 0%
%Inh (IKK-alpha): 0%
%Inh (IKK-beta): 0%
%Inh (IKK-epsilon): 0%
%Inh (INSRR): 0%
%Inh (INSR): 0%
%Inh (IRAK1): 0%
%Inh (IRAK3): 0%
%Inh (IRAK4): 0%
%Inh (ITK): 0%
%Inh [1]: 5%

CCn1c(-c2nonc2N)nc2cncc(Br)c21 [SB-738004]
%Inh (HASPIN): 99.4%
%Inh (HCK): 3%
%Inh (HIPK1): 47%
%Inh (HIPK2): 74%
%Inh (HIPK3): 74%
%Inh (HIPK4): 0%
%Inh (HPK1): 42%
%Inh (HUNK): 27%
%Inh (ICK): 7%
%Inh (IGF1R): 0%
%Inh (IKK-alpha): 12%
%Inh (IKK-beta): 0%
%Inh (IKK-epsilon): 26%
%Inh (INSRR): 0%
%Inh (INSR): 0%
%Inh (IRAK1): 63%
%Inh (IRAK3): 0%
%Inh (IRAK4): 0%
%Inh (ITK): 0%
%Inh [1]: 18%

O=C(NCC1CC1)c1ccc(-c2cc(C(=O)NC3CC3)ccc2F)cc1 [GW810445]
%Inh (HASPIN): 2%
%Inh (HCK): 10%
%Inh (HIPK1): 0%
%Inh (HIPK2): 0%
%Inh (HIPK3): 0%
%Inh (HIPK4): 12%
%Inh (HPK1): 0%
%Inh (HUNK): 56%
%Inh (ICK): 0%
%Inh (IGF1R): 0%
%Inh (IKK-alpha): 0%
%Inh (IKK-beta): 0%
%Inh (IKK-epsilon): 0%
%Inh (INSRR): 0%
%Inh (INSR): 0%
%Inh (IRAK1): 0%
%Inh (IRAK3): 1%
%Inh (IRAK4): 0%
%Inh (ITK): 0%
%Inh [1]: 0%
